The list is not random: actives were taken first. Their share in the collection is about 9.2%.
SMN2 splice up: qHTS Assay for Enhancers of SMN2 Splice Variant Expression. HEK293 SMN2-luciferase splicing reporter, luminescence, 30-36 h. Potency, µM (titrated, usually from 46.1 µM), for inactives: at the top dose activity change, positive = activation, usual class: activators. 2.8% of 210,000 active. AID 1458, 2008; further: % of control where 0% means no effect; nearly all actives have a fitted effect of over 55% in size
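HEK293 cells carry an SMN2 minigene-luciferase reporter in which exon 7 inclusion puts luciferase in frame. Cells were seeded at 2000 cells/well, attached for 10-12 hours, then exposed to compounds for 30-36 hours at 37C before ONE-Glo luminescence.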
Rab9 promoter act: qHTS Assay for Rab9 Promoter Activators. Huh7 Rab9 promoter-luciferase reporter, luminescence, 24 h. Potency, µM (titrated, usually from 9.22 µM), inactives show at the highest dose activation, negative = inhibition, usual class: activators. 2.8% of 320,000 active. AID 485297, 2010; further: % of control where 0% means no effect; nearly all actives have a fitted effect of over 60% in size
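Huh7 cells stably carrying a Rab9 promoter-luciferase reporter, 1500 cells per well in OP-MEM I with 10% FBS, treated with compound 24 hours at 37C. Luciferase activity read by luminescence after 10 minutes with Amplite reagent.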
NPC1 prom act: qHTS Assay for NPC1 Promoter Activators. Huh7 NPC1 promoter luciferase reporter, 24 h. Potency, µM (highest dose often 9.22 µM), for the others: at the highest dose activation, most hits filed as activators. 2.4% of 320,000 active; further: % of control where 0% means no effect; nearly all actives have a fitted effect of over 60% in size
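NPC1 promoter–luciferase Huh7 cells; 24 h compound; luminescence.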
FLuc counter: qHTS profiling assay for firefly luciferase inhibitor/activator using purifed enzyme and Km concentrations of substrates (counterscreen for miR-21 project); purified FLuc, Km substrates, luminescence inhibition; Luciferin 4-monooxygenase (Photinus pyralis), P08659; 6.9% of 360,000 active; Potency, µM (top dose mostly 57.5 µM), for the others: at the top dose activity change, negative = inhibition, hits mostly inhibitors;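 further: plate controls were vehicle for no effect and reference inhibitor for full effect; nearly all actives have a fitted effect of over 55% in size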
Target sequence (P08659 whole entry, looked up): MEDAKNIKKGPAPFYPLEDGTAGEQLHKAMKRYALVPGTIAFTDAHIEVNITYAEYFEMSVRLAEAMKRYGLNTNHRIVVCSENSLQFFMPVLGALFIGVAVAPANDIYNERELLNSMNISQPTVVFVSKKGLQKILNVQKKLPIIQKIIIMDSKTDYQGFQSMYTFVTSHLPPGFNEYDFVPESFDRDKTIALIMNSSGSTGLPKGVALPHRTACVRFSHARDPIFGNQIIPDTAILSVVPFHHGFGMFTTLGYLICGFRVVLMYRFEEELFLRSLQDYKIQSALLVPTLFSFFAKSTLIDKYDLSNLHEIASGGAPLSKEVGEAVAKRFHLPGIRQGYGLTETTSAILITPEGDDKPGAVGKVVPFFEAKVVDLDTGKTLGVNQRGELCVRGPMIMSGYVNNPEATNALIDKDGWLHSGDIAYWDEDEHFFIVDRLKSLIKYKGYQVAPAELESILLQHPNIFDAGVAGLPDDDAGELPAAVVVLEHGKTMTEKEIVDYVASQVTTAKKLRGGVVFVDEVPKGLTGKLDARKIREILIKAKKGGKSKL
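Purified P. pyralis luciferase (10nM final) with 10uM D-luciferin and 10uM ATP (Km levels) in 50mM Tris acetate pH 7.5, 10mM Mg acetate, 0.01% Tween-20, 0.05% BSA; qHTS 6-point titration, ~60 µM downward; luminescence read.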
ELG1 genotoxic: qHTS screen for small molecules that induce genotoxicity in human embryonic kidney (HEK293T) cells expressing luciferase-tagged ELG1. Potency, µM (top dose mostly 46 µM), for inactives: at the top dose activity change, positive = activation, actives largely listed as activators. HEK293T ELG1-luciferase reporter, luminescence, 16 h. 1.3% of 330,000 active. AID 504466, 2011; further: % of control where 0% means no effect; nearly all actives have a fitted effect of over 60% in size
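HEK293T cells expressing luciferase-tagged ELG1 were exposed to compound or DMSO vehicle for 16 hr at 37 °C and 5% CO2. Luciferase activity was then measured with ONE-Glo after 30 min at room temperature.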
ELG1 DNA repair: qHTS screen for small molecules that inhibit ELG1-dependent DNA repair in human embryonic kidney (HEK293T) cells expressing luciferase-tagged ELG1 | 2.3% of 330,000 active | HEK293T ELG1-luciferase reporter, luminescence, 16 h; DNA damage induced by 5-fluorouridine | Potency, µM (doses to about 46.1 µM), for inactives: top-dose activity change, negative = inhibition, most hits filed as inhibitors | AID 504467, 2011; further: on the % scale 0 is the no-effect control and ±100 the full control effect; nearly all actives have a fitted effect of over 55% in size
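Quantitative HTS, concentration-response format. 2,000 cells/well co-treated with 5-fluorouridine and compound, 16 hr in 5% CO2 at 37 °C; ONE-Glo luminescence read after 30 min.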
* = called active by the depositor; u = inconclusive; x = not tested or not shown; [ ] = dose if it differs, or a comment. The call rests on the fitted dose curve; in most records, active means well fitted curve in the direction sought with a large enough effect; inconclusive means small, poorly fitted or top-dose-only effect, or another doubt; inactive means no such curve, though single readings can be large; an effect the other way counts as inactive or inconclusive. Potency means the concentration at half of the fitted maximal effect.

SMILES	SMN2 splice up	Rab9 promoter act	NPC1 prom act	FLuc counter	ELG1 genotoxic	ELG1 DNA repair
O=C(CCOc1ccccc1)N(Cc1cccnc1)c1nc2c(F)cccc2s1	x	x	x	-14%	x	x
CC(C)NC(=O)CSc1ncccc1-c1nc2ccccc2[nH]1	x	7%	-1%	u	9%	u
Cc1cc(N2CCOCC2)nc2ccc(NC(=O)CCC(=O)N3CCN(c4ccc(F)cc4)CC3)cc12	x	u	25%	19µM*	-2%	u
Cc1nn(CC(=O)NCCN2CCCCC2C)c(=O)c2cc(-c3ccccc3)nn12 (stereo not given)	x	0%	0%	0%	4%	9%
CCOc1ccc2nc(NC(=S)N(C)C)sc2c1	4µM*	0.79µM*	0.71µM*	1.3µM*	0.37µM*	u
CCOC(=O)C1CCN(C(=O)C2COc3ccccc3C2)CC1 (stereo not given)	x	x	x	-4%	x	x
Oc1ccccc1-c1csc(-c2ccccc2)n1	u	u	-5%	5.4µM*	-11%	u
O=C(Nc1ccc(Br)cc1)Nc1ccccc1Cl	x	u	2.2µM*	2.7µM*	u	u
Cc1cc(C)cc(NC(=O)c2cn3c4c(ccc(Cl)c4c2=O)OC(C)C3)c1 (stereo not given)	x	x	x	7%	x	x
O=C(CSc1nc(-c2ccccc2)nc2c1CCCC2)c1ccc(Cl)cc1	1%	x	x	2%	x	x
CCOc1ccc(NC(=O)c2cccnc2Cl)c([N+](=O)[O-])c1	1%	2%	1%	0%	3%	7%
CCn1c(C)nc2cc(C(=O)NNC(=O)c3ccc(C)cc3)ccc21	x	u	26%	u	u	u
CC(C)NC(=O)C1CCN(C2CCN(C(=O)c3cc4c(s3)CCCCC4)CC2)CC1	-22%	-13%	-5%	-8%	-7%	-14%
C/C(=N\NC(=O)c1ccc2c(c1)OCO2)c1ccc2c(c1)OCO2	16µM*	3.5µM*	u	13µM*	10%	u
Cc1ccc(CN2C(=O)C3(c4ccccc42)N(c2cccc(C(F)(F)F)c2)C(=O)CS3(=O)=O)cc1 (stereo not given)	x	x	x	2%	x	x
CCCn1c(=S)[nH]c2ccccc2c1=O	2%	-10%	-9%	13µM*	-2%	0%
O=C(CSC(=S)N1CCCCC1)N1N=CCC1c1ccccc1 (stereo not given)	-4%	22%	26%	21µM*	u	u
O=S(=O)(c1cccs1)N1CCN(CC(O)COc2cc(Cl)ccc2Cl)CC1 (stereo not given)	-94%	-22%	-3%	1%	-22%	8.2µM*
O=C(NCc1ccccc1C(F)(F)F)c1cccc2c1C(=O)c1ccc(N3CCOCC3)cc1S2(=O)=O	x	x	x	x	5%	5.2µM*
Cc1ccc(C)c(N2CCN(C(=O)Cc3ccc(-n4c(=O)[nH]c5ccsc5c4=O)cc3)CC2)c1	x	-11%	-6%	0%	-6%	u
Brc1ccccc1-c1nnc(COc2cccc3cccnc23)o1	u	-3%	2%	u	15%	u
COc1cc(/C=N/NC(=O)Nc2ccccc2)ccc1OC(C)=O	u	u	28%	11µM*	u	u
O=C(O)c1ccccc1NC(=S)NC(=O)c1sc2ccccc2c1Cl	26%	25%	15%	24µM*	4%	u
CCOC(=O)c1ccc(NC(=O)c2sc3nc4n(c(=O)c3c2C)CCC4)cc1	x	-1%	0%	-2%	1%[9.26 µM]	23µM*
COC(=O)c1ccc(Oc2nc3c(c(=O)n(C)c(=O)n3C)n2CCC(C)C)cc1	-32%	-6%	-1%	4%	2%	12%
SMILES	SMN2 splice up	Rab9 promoter act	NPC1 prom act	FLuc counter	ELG1 genotoxic	ELG1 DNA repair
c1ccc2c(c1)NCC1CCCN21 (stereo not given)	x	21%	4%	-3%	0%	u
CCOC(=O)CCSc1nc(C)c2cc(OC)ccc2n1	12%	u	u	13µM*	u	u
COc1ccccc1NC(=O)c1cc2cc3ccc(OC)c(Cl)c3nc2s1	x	x	x	-8%	x	x
CCN1CCN(c2cc(C)c3cc(NC(=O)/C=C/c4ccc(OCCC(C)C)cc4)ccc3n2)CC1	4%	x	x	-1%	x	x
Cc1ccccc1NC(=O)c1nn(C)c2c1CS(=O)(=O)c1ccccc1-2	x	0%	3%	-1%	-2%	-1%
Cn1ncc(SCc2ccccc2)c(Cl)c1=O	x	-26%	-6%	-4%	-6%	8.2µM*
Cc1nnc(N2CCN(C(=O)Nc3cc(F)ccc3F)CC2)c2nn(-c3ccc(Cl)cc3)c(C)c12	x	x	x	-11%	x	x
COC(=O)c1c(-c2ccccc2)csc1NC1=NS(=O)(=O)c2ccccc21	0.56µM*	2.5µM*	25%	0.6µM*	u	u
Cc1nc2ccc(Cl)cc2nc(C)/c1=N\O	-8%	5%	0%	u	18µM*	u
O=C(Nc1ccccc1NC(=O)NC1CCCCC1)NC1CCCCC1	-78%	-7%	-5%	u	-31%	11%
CCc1noc(C)c1C(=O)NCCc1ccc(F)cc1	x	-2%	-1%	2%	0%	8%
COc1ccc(N=Nc2cc(-c3ccccc3)ccc2O)cc1	x	0%	4%	24µM*	-2%	13%
COc1ccc(C(=O)Nc2ccc(N3CCN(c4ccc(OC)cc4)CC3)c(C#N)c2)cc1	10µM*	-1%	1%	2%	3%	28%
COCCCC1CCN(C(=O)C2CCC(=O)N(CCc3cccc(F)c3)C2)CC1 (stereo not given)	x	2%	1%	1%	-1%	13%
O=C(c1ccc(-c2nc3ccccc3s2)s1)N1CCOCC1	x	u	0.089µM*	0.38µM*	u	u
Cc1nn(-c2nc(-c3ccc(F)cc3)cc(C(F)(F)F)n2)c(C)c1Cl	-24%	x	x	-2%	x	x
CCn1c(C)nc2cc(C(=O)N/N=C/c3ccc(O)cc3)ccc21	21%	-3%	1%	15µM*	9%	u
Cc1cccc(NC(=S)NC(=O)/C=C/c2ccccc2)n1	12%	2.5µM*	u	-2%	5%	u
O=[N+]([O-])c1ccc(C2=Nc3cc(Cl)ccc3OC2)cc1	-2%	21%	21%	15µM*	17%	u
CCCc1cc(C(=O)OCC(=O)N(CCC)c2c(N)n(Cc3ccccc3)c(=O)[nH]c2=O)sc1C	x	2%	-1%	0%	19%	-13%
C(=N\N1CCN(Cc2cccc3ccccc23)CC1)/c1ccco1	17%	5%	2%	u	3%	12%
O=C(Nc1ccc(Cl)cc1)Nc1ccccc1CC[N+](=O)[O-]	u	3%	13%	u	-7%	-9%
Cc1cccc(-c2nc3c(cnn3-c3ccccc3)c(=O)n2-c2cccc(Cl)c2)c1	-5%	x	x	-12%	x	x

From PubChem BioAssay
